The values that follow come from PubChem BioAssay (NCI).

The structures appear in SMILES notation. Where “and” joins values, the source holds several entries; their conditions need not be identical. Equal values may be shown once. The panel holds about 79,000 compounds, 15% with a hit somewhere; the sample as a whole holds those more often. Calls of active or inactive are those of the source. Rule as the data show it: active = growth inhibition above about 70%; inactive = the rest.

One assay can be described thus: NCI Yeast Anticancer Drug Screen. Data for the bub3 strain (AID 167). The conditions noted are these: S. cerevisiae bub3 mutant strain, hits give high values; at 50.0 µM unless noted. A digest of the protocol: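 Mutant yeast screening strain plus compound; vehicle-treated cultures serve as the 0% inhibition reference.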
In the case of `COc1cc2c(cc1OC)C(=O)/C(=C/c1cc(OC)c(OC)c(OC)c1)C2`, the growth inhibition was -12.8% (inactive).

As for `O=C1NN(C(=O)c2ccccc2)C(c2ccccc2[N+](=O)[O-])c2c1c1ccccc1n2C(=O)c1ccccc1` (stereo not given), the growth inhibition was -4.05% (inactive).

Turning to `O=C(O)C1C2CC=CCC21` (stereo not given), the growth inhibition is 12.2% (inactive).

As for `Cc1cc(N(CCC#N)CCC#N)ccc1/C=C1/CN(N2C(=O)/C(=C/c3ccc(N(CCC#N)CCC#N)cc3C)N=C2c2ccccc2)C(c2ccccc2)=N1`, the growth inhibition was -28.8% (inactive).

As to `N#CC(C(=O)CCC(=O)C(C#N)c1ccccc1)c1ccccc1` (stereo not given), the growth inhibition is 6.45% (inactive).

Take `CCCC(C)C(C(=O)OCC)C(=O)OCC` (stereo not given): the growth inhibition was -11.3% (inactive) and -14% (inactive).

With `NNc1nc(NCc2ccco2)c2[nH]cnc2n1`, the growth inhibition is 2.5% (inactive).

Consider `Cc1ccc(/C=C2\NC(=S)NC2=O)cc1`, for which the growth inhibition was -23.4% (inactive).

Turning to `COc1ccc(-c2nnc(N)s2)cc1OC`, the growth inhibition is -7.05% (inactive).

For the molecule `Cc1c2noc1CCCCCCCCCCC2`, the growth inhibition was -13.7% (inactive).

Consider `O=C(Cc1ccccc1)N/N=C(/c1nc2ccc([N+](=O)[O-])cc2[nH]c1=O)C(O)c1ccccc1Cl` (stereo not given), for which the growth inhibition was 5.7% (inactive).

For `CC(C)N1C(=O)NC2C1NC(=O)N2C(C)C` (stereo not given) (tested in a mixture with another compound), the growth inhibition is -12.8% (inactive).

As to `Cn1cnc2nc(Cl)nc(N)c21`, the growth inhibition is 7.75% (inactive).

For the molecule `COc1cccc2c(SC)c(C)[nH]c12`, the growth inhibition is -19.8% (inactive).

Consider `CCC(CC)C(O)C(C)C(C)O` (stereo not given), for which the growth inhibition is -11.2% (inactive).

With `N#CC1(C(=O)c2ccccc2)C=Cc2ccccc2N1C(=O)c1ccccc1` (stereo not given), the growth inhibition was 26.2% (inactive).

Consider `Cc1[nH]c(N)nc(=S)c1CCCNc1ccccc1`, for which the growth inhibition is -32.3% (inactive).

In the case of `CCCCCCCCCC(=O)N=C(C(N)=O)C(N)=O`, the growth inhibition is 1.7% (inactive).

For `CCOC(=O)c1cnc2c(cnn2CC)c1NCC(C)C`, the growth inhibition was 85.9% (active).

For the molecule `O=C(O)c1ccccc1-c1ccccc1`, the growth inhibition is -15.3% (inactive).

On to `O=c1c2ccc(Cl)cc2nc2nc(-c3ccccc3)c3cc(Cl)ccc3n12`, for which the growth inhibition was 6.3% (inactive).

In the case of `O=C(O)c1c(O)cc(=O)oc1-c1ccc(Cl)cc1`, the growth inhibition is 10.4% (inactive).

Consider `CC(C)(C)SC(=S)SCC(=O)c1ccc(F)cc1`, for which the growth inhibition is -1.65% (inactive).

Regarding `COc1ccc(C2=C(c3ccccc3)C(=O)C3(c4ccccc4)CC23c2ccc(OC)cc2)cc1` (stereo not given), the growth inhibition is 1.15% (inactive).

With `Cc1nccn1C(/C(=N/O)c1ccccc1)c1ccccc1` (stereo not given), the growth inhibition is 10.8% (inactive).

Regarding `CN(C)CC(O)(C(=O)c1ccccc1)c1ccccc1` (stereo not given), the growth inhibition was -19.6% (inactive).

On to `N#CC1CCC[N-]C1.N#CC1CCC[N-]C1.[Cl][Pt+2][Cl]` (stereo not given), for which the growth inhibition was 4.3% (inactive).

With `CCCCCCCCCCCCCCCCCCOc1ccccn1`, the growth inhibition is -17.9% (inactive).

On to `O=c1c2cc3c(=O)n4c(cc(-c5ccccc5)c5cc(Cl)ccc54)nc3cc2nc2cc(-c3ccccc3)c3cc(Cl)ccc3n12`, for which the growth inhibition is -1.05% (inactive).

As to `COC(=O)CCC(C)C1CCC2(C)C3=C(C(=O)CC12C)C1(C)CCC(O)C(C)(C)C1=C(O)C3` (stereo not given), the growth inhibition is 70.8% (active).

On to `O=c1oc(=O)c2cc3c(=O)oc(=O)c3cc12`, for which the growth inhibition was 7.1% (inactive).

For the molecule `COc1cc2c(cc1OC)[C@H](c1cc(OC)c3c(c1)OCO3)[C@H]1C(=O)OCC1C2` (stereo not given in full), the growth inhibition is 30.6% (inactive).

In the case of `Nc1ccc(Cc2cc([N+](=O)[O-])cc([N+](=O)[O-])c2)cc1`, the growth inhibition was 15.3% (inactive).

In the case of `COC(=O)C(=O)C(C(=O)C=C(C)C)C(=O)C(=O)Nc1ccc(C)cc1C` (stereo not given), the growth inhibition is -18.6% (inactive).

Take `O=C(O)C1CC(=O)N(Cc2ccccc2)C1` (stereo not given): the growth inhibition is 26.7% (inactive).

For the molecule `CC(C)(C)c1ccncc1`, the growth inhibition is 5.15% (inactive).

As for `CCSC1C(O)C(CO)OC1n1cnc2c(=S)nc[nH]c21` (stereo not given), the growth inhibition was 5% (inactive).

On to `C1CSCCSS[C@@H]2CCCCC2SC1` (stereo not given in full), for which the growth inhibition was -12.1% (inactive).

Regarding `Cc1cc(N)c(N)cc1C`, the growth inhibition is 35.9% (inactive).

As for `O=C(O)C1Cc2c([nH]c3ccccc23)CN1` (stereo not given), the growth inhibition is 24.1% (inactive).

The nature of a further assay: NCI Yeast Anticancer Drug Screen. Data for the mlh1 rad18 strain (AID 175). The settings on record: S. cerevisiae mlh1 rad18 strain growth inhibition, hits give high values; at 50.0 µM unless noted. A digest of the protocol: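 Compound-treated yeast growth, normalised to vehicle controls. Strain bears defined DNA repair mutations.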
On to `COc1cc2c(cc1OC)C(=O)/C(=C/c1cc(OC)c(OC)c(OC)c1)C2`, for which the growth inhibition is -69% (inactive).

Regarding `O=C1NN(C(=O)c2ccccc2)C(c2ccccc2[N+](=O)[O-])c2c1c1ccccc1n2C(=O)c1ccccc1` (stereo not given), the growth inhibition is 14.9% (inactive).

Take `O=C(O)C1C2CC=CCC21` (stereo not given): the growth inhibition is 16.6% (inactive).

As for `Cc1cc(N(CCC#N)CCC#N)ccc1/C=C1/CN(N2C(=O)/C(=C/c3ccc(N(CCC#N)CCC#N)cc3C)N=C2c2ccccc2)C(c2ccccc2)=N1`, the growth inhibition was -11.1% (inactive).

Turning to `N#CC(C(=O)CCC(=O)C(C#N)c1ccccc1)c1ccccc1` (stereo not given), the growth inhibition is -6.4% (inactive).

Take `CCCC(C)C(C(=O)OCC)C(=O)OCC` (stereo not given): the growth inhibition was -15.3% (inactive) and -7.4% (inactive).

On to `NNc1nc(NCc2ccco2)c2[nH]cnc2n1`, for which the growth inhibition is 12.8% (inactive).

Consider `Cc1ccc(/C=C2\NC(=S)NC2=O)cc1`, for which the growth inhibition was -41.4% (inactive).

Consider `COc1ccc(-c2nnc(N)s2)cc1OC`, for which the growth inhibition was 6.35% (inactive).

As to `Cc1c2noc1CCCCCCCCCCC2`, the growth inhibition was 17.9% (inactive).

`O=C(Cc1ccccc1)N/N=C(/c1nc2ccc([N+](=O)[O-])cc2[nH]c1=O)C(O)c1ccccc1Cl` (stereo not given): the growth inhibition was 16.1% (inactive).

`CC(C)N1C(=O)NC2C1NC(=O)N2C(C)C` (stereo not given) (tested in a mixture with another compound): the growth inhibition was -3.05% (inactive).

In the case of `Cn1cnc2nc(Cl)nc(N)c21`, the growth inhibition was -9.4% (inactive).

As to `COc1cccc2c(SC)c(C)[nH]c12`, the growth inhibition was 14.8% (inactive).

In the case of `CCC(CC)C(O)C(C)C(C)O` (stereo not given), the growth inhibition was -4.75% (inactive).

Consider `N#CC1(C(=O)c2ccccc2)C=Cc2ccccc2N1C(=O)c1ccccc1` (stereo not given), for which the growth inhibition is -19.2% (inactive).

Take `Cc1[nH]c(N)nc(=S)c1CCCNc1ccccc1`: the growth inhibition was 26.2% (inactive).

With `CCCCCCCCCC(=O)N=C(C(N)=O)C(N)=O`, the growth inhibition is 21.8% (inactive).

As to `CCOC(=O)c1cnc2c(cnn2CC)c1NCC(C)C`, the growth inhibition is 3.35% (inactive).

On to `O=C(O)c1ccccc1-c1ccccc1`, for which the growth inhibition is -1.9% (inactive).

Regarding `O=c1c2ccc(Cl)cc2nc2nc(-c3ccccc3)c3cc(Cl)ccc3n12`, the growth inhibition was 46.5% (inactive).

For `O=C(O)c1c(O)cc(=O)oc1-c1ccc(Cl)cc1`, the growth inhibition was 4.75% (inactive).

As for `CC(C)(C)SC(=S)SCC(=O)c1ccc(F)cc1`, the growth inhibition was 1.5% (inactive).

`COc1ccc(C2=C(c3ccccc3)C(=O)C3(c4ccccc4)CC23c2ccc(OC)cc2)cc1` (stereo not given): the growth inhibition is 4.7% (inactive).

On to `Cc1nccn1C(/C(=N/O)c1ccccc1)c1ccccc1` (stereo not given), for which the growth inhibition is 3.2% (inactive).

For `CN(C)CC(O)(C(=O)c1ccccc1)c1ccccc1` (stereo not given), the growth inhibition was -6.05% (inactive).

Regarding `N#CC1CCC[N-]C1.N#CC1CCC[N-]C1.[Cl][Pt+2][Cl]` (stereo not given), the growth inhibition was 42.4% (inactive).

For the molecule `CCCCCCCCCCCCCCCCCCOc1ccccn1`, the growth inhibition is 3.25% (inactive).

In the case of `O=c1c2cc3c(=O)n4c(cc(-c5ccccc5)c5cc(Cl)ccc54)nc3cc2nc2cc(-c3ccccc3)c3cc(Cl)ccc3n12`, the growth inhibition is -9.7% (inactive).

Take `COC(=O)CCC(C)C1CCC2(C)C3=C(C(=O)CC12C)C1(C)CCC(O)C(C)(C)C1=C(O)C3` (stereo not given): the growth inhibition is 83.8% (active).

Turning to `O=c1oc(=O)c2cc3c(=O)oc(=O)c3cc12`, the growth inhibition is -5.6% (inactive).

As to `COc1cc2c(cc1OC)[C@H](c1cc(OC)c3c(c1)OCO3)[C@H]1C(=O)OCC1C2` (stereo not given in full), the growth inhibition is 15.4% (inactive).

For the molecule `Nc1ccc(Cc2cc([N+](=O)[O-])cc([N+](=O)[O-])c2)cc1`, the growth inhibition was -29.8% (inactive).

For `COC(=O)C(=O)C(C(=O)C=C(C)C)C(=O)C(=O)Nc1ccc(C)cc1C` (stereo not given), the growth inhibition was -29.6% (inactive).

As to `O=C(O)C1CC(=O)N(Cc2ccccc2)C1` (stereo not given), the growth inhibition is 34% (inactive).

`CC(C)(C)c1ccncc1`: the growth inhibition is -4.65% (inactive).

For the molecule `CCSC1C(O)C(CO)OC1n1cnc2c(=S)nc[nH]c21` (stereo not given), the growth inhibition was 0.2% (inactive).

Take `C1CSCCSS[C@@H]2CCCCC2SC1` (stereo not given in full): the growth inhibition is -17.1% (inactive).

Take `Cc1cc(N)c(N)cc1C`: the growth inhibition was 38.5% (inactive).

Regarding `O=C(O)C1Cc2c([nH]c3ccccc23)CN1` (stereo not given), the growth inhibition is 9.25% (inactive).
